Source: PubChem (The Scripps Research Institute Molecular Screening Center)
The list is not random: actives were taken first. Their share in the collection is about 1.7%.
ZTA counter – blocks Epstein-Barr virus ZTA, an EBNA-1 counter-screen; P03206; ZTA-DNA binding, fluorescence polarization; inhibition, % at 11 µM; actives 0.15% (n = 320,000); in the data active = inhibition above about 33%
LYPLA1 counter – LYPLA1 inhibitors, primary screen, counter-screen for PME1 inhibitor project, biochemical, fluorescence polarization, FP-Rh probe ABPP; inhibition, % at 5.9 µM; actives 0.16% (n = 320,000); Acyl-protein thioesterase 1 (Homo sapiens), O75608; recombinant LYPLA1;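 active = inhibition above the mean of all tested compounds plus 3 SD, set per campaign, cut at about 14% in these data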;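 also: inhibitors block serine hydrolase probe labeling of LYPLA1 so polarization falls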
PAD4 inh – human PAD4 inhibitors, primary screen, biochemical, fluorescence polarization, 1536-well format; Protein-arginine deiminase type-4 (Homo sapiens), Q9UM07; actives 0.41% (n = 330,000); recombinant PAD4, RCA probe fluorescence polarization; AID 485272, 2010; inhibition, % at 6.36 µM;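 active = percent inhibition above a cutoff equal to the mean of all tested compounds plus 3 SD, cut at about 15% in these data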
EBNA-1 inhibitor – EBNA-1 DNA-binding inhibitors, primary screen, biochemical, fluorescence polarization. inhibition, % at 14.8 µM. actives 0.34% (n = 300,000); in the data active = inhibition above about 28%
GSTO1 counter – inhibitors of recombinant GSTO1, primary screen, counter-screen for RBBP9 inhibitor project, biochemical, fluorescence polarization. Glutathione S-transferase omega-1 (Homo sapiens), P78417. activity-based probe fluorescence polarization. inhibition, % at 5.96 µM. actives 1.1% (n = 300,000). AID 1974, 2009;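 active = inhibition above the campaign mean inhibition plus 3 SD, cut at about 35% in these data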
Target sequence (P78417 whole entry, looked up): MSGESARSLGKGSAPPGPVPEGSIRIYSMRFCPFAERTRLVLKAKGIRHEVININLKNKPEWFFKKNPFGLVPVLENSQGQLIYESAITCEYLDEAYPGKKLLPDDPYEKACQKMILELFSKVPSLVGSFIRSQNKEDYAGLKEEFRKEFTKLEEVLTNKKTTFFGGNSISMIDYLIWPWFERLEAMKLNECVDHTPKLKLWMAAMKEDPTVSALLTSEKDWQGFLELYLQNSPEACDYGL
LYPLA2 counter – LYPLA2 inhibitors, primary screen, counter-screen for PME1 inhibitor project, biochemical, fluorescence polarization, FP-Rh probe ABPP; recombinant LYPLA2; actives 0.38% (n = 320,000); AID 2177, 2009; inhibition, % at 5.9 µM; Acyl-protein thioesterase 2 (Homo sapiens), O95372;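 active = inhibition above the screen-wide mean plus 3 SD, limit set per campaign, cut at about 26% in these data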
EBNA-1 inh conf – EBNA-1 DNA-binding inhibitors, retest, confirmation, biochemical, fluorescence polarization, triplicate | AID 2292, 2010 | inhibition, % at 14.8 µM | actives 35% (n = 830) | shares compounds with EBNA-1 inhibitor | Recombinant EBNA-1 DBD, Cy5-DNA fluorescence polarization;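 active = mean inhibition across replicates above a set limit taken from the earlier primary screen, cut at about 28% in these data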
ZTA DNA inh trip – EBV Zta DNA binding inhibitors, counter-screen for EBNA-1 inhibitor project, biochemical, fluorescence polarization, triplicate; shares compounds with EBNA-1 inhibitor; Zta-ZRE DNA binding, Cy5 fluorescence polarization; inhibition, % at 11.1 µM; 830 tested, under 10 active;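 active = mean inhibition over triplicates above a set limit taken from the primary EBNA-1 screen, cut at about 37% in these data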;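 also: purified full length Zta protein with Cy5 labeled ZRE DNA probe; inhibitors lower polarization by freeing the labeled DNA probe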
Hits are given with their value; . = inactive; / = no result shown; + = active, no number.

SMILES	ZTA counter	LYPLA1 counter	PAD4 inh	EBNA-1 inhibitor	GSTO1 counter	LYPLA2 counter	EBNA-1 inh conf	ZTA DNA inh trip
O=C(COc1ccccc1[N+](=O)[O-])Nc1ccc2c(c1)CCC2	.	.	.	/	/	.	/	/
CCOc1ccc(-n2c(=O)c3sccc3n(CC(=O)Nc3cccc(OC)c3)c2=O)cc1	.	.	.	51.6	.	.	31.0	.
CCCCNC(=O)c1ccc(NC(=O)CC2SC(N3CCCC3)=NC2=O)cc1 (stereo not drawn)	.	.	.	/	/	.	/	/
CC(C)N(C(=O)CSc1n[nH]c(=O)n1CCc1ccccc1)C(C)C	.	.	.	.	.	.	/	/
CCC(C(=O)NCc1cccnc1)n1nc(C)n2c(cc3occc32)c1=O (stereo not drawn)	.	.	.	.	.	.	/	/
CN(C(=O)COC(=O)c1cc2c(s1)CCCCC2)c1ccccc1	.	.	.	82	.	.	.	.
CC(=O)c1ccc(N2CCC(c3cc(-c4ccc(Cl)cc4)n[nH]3)CC2)c([N+](=O)[O-])c1	.	.	.	.	.	.	/	/
COc1ccc(OC)c(CNC(=O)C2CCN(S(C)(=O)=O)CC2)c1	.	.	.	.	.	.	/	/
CCOC(=O)c1[nH]c2ccccc2c1NC(=O)c1ccc2c(c1)OCO2	.	.	.	32	.	.	.	.
COc1ccc(S(=O)(=O)N2CCOC2CNC(=O)C(=O)NCc2ccccn2)cc1C (stereo not drawn)	.	.	.	.	.	.	/	/
COCCn1cnnc1SCC(=O)Nc1cc(OC)c([N+](=O)[O-])cc1C	.	.	.	+	.	.	.	.
CCOC(=O)c1cnc(SCc2nc(N)nc(Nc3ccc(F)cc3)n2)nc1N	.	.	.	49	.	.	.	.
O=C(CSc1nc2c(c(=O)[nH]1)CCC2)Nc1cccc(F)c1	.	.	.	.	.	.	/	/
CCc1ccccc1NC(=S)N=Nc1c(O)n(C)c2ccc(S(=O)(=O)N3CCOCC3)cc12	.	.	.	49	.	.	.	.
COc1ccc2oc(C(=O)OCC(=O)Nc3ccc(NC(C)=O)cc3)c(C)c2c1	.	.	.	120	.	.	167	.
Cc1nnc(NC(=O)CSc2ncnc3scc(-c4ccccc4)c23)s1	.	.	.	34	.	.	29	.
COc1ccc(C(=O)NCCc2ccc(C(F)(F)F)cc2)cc1S(=O)(=O)N1CCOCC1	.	.	.	/	/	.	/	/
O=C(NCCC1=CCCCC1)C1CCC(CNc2nc(=S)[nH]c3ccccc23)CC1 (stereo not drawn)	.	.	.	32	.	.	.	.
CCCc1ccc(OCC(O)CN2CCN(c3ccccn3)CC2)cc1 (stereo not drawn)	.	.	.	.	.	.	/	/
c1ccc2c(c1)oc1c(N3CCOCC3)ncnc12	.	.	.	.	.	.	/	/
CCCc1nc(SCC(=O)Nc2nnc(CC)s2)c2c(C)c(C)sc2n1	.	.	.	.	.	.	/	/
Cc1ccc2nc(SCC(=O)NCc3cccs3)c(C#N)cc2c1	.	.	.	32.6	.	.	.	.
COc1ccc(NC(=O)N(C)C[C@H]2Oc3c(NC(=O)C4CC4)cccc3C(=O)N([C@H](C)CO)C[C@@H]2C)cc1	/	/	.	/	/	/	/	/
CCOc1ccc(/C=N/NC(=O)c2ccc(CSc3nc4ccccc4[nH]3)cc2)cc1	.	.	.	32.8	.	.	39.1	.
COc1ccc2c(c1)O[C@@H](c1cccc(C(F)(F)F)c1)[C@H](O)C2=O	.	.	.	.	.	.	/	/
Cc1ccc(CN(c2ccc(C(=O)NCc3ccc4c(c3)OCO4)cc2)S(C)(=O)=O)cc1	.	.	.	34.7	.	.	.	.
